TDP1 inh = blocks human tyrosyl-DNA phosphodiesterase 1; Potency, µM (titrated, usually from 130 µM), for the others: at the highest dose activity change, negative = inhibition, usual class: inhibitors; AID 485290; recombinant TDP1, AlphaScreen DNA substrate cleavage; actives 0.28% (n = 350,000); Q9NUW8; further: nearly all actives have a fitted effect of over 40% in size
Target sequence (Q9NUW8 whole entry, looked up): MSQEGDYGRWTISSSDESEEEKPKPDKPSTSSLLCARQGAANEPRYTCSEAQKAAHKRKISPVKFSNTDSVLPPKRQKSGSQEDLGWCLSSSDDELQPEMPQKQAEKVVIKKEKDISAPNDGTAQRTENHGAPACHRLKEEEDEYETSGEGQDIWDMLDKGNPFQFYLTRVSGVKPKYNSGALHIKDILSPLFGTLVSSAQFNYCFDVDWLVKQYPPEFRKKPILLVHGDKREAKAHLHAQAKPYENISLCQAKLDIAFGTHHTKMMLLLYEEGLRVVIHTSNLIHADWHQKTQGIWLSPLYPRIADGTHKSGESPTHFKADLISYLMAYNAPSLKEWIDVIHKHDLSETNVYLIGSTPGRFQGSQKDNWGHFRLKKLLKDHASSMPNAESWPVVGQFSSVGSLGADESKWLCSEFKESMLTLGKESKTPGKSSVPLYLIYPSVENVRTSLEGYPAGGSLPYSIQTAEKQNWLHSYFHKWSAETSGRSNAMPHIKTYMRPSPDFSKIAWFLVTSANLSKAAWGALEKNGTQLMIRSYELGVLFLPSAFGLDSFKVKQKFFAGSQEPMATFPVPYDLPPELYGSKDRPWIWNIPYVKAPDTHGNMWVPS
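AlphaScreen read-out: signal falls as enzyme removes the 3' tyrosine-FITC from a 5'-biotinylated DNA oligo (15 nM, 5 min, RT). Enzyme was E. coli-made recombinant Tdp1 at 1 nM, exposed to compound for 15 min beforehand; beads 10 ug/ml, 10 min.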
Gal4-VP16 FLuc = counter-screen for ROR gamma inhibitors: Gal4-VP16 reporter. Drosophila S2 Gal4-VP16 UAS-luciferase, luminescence, 20 h. Potency, µM (top dose mostly 53.6 µM), for inactives: at the highest dose activity, negative = inhibition, hits mostly inhibitors. actives 3.5% (n = 310,000);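 further: Gal4-VP16 expression switched on by copper sulfate through the metallothionein promoter; nearly all actives have a fitted effect of over 50% in size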
RORg inh = blocks mouse ROR gamma transcriptional activity. Potency, µM (series often up to 53.6 µM), for the others: at the highest dose activity change, negative = inhibition, most hits filed as inhibitors. actives 5.4% (n = 310,000). Drosophila S2 Gal4-RORgamma UAS-luciferase reporter, 20 h. P51450; further: nearly all actives have a fitted effect of over 60% in size
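ROR gamma transcriptional activity was tracked as Gal4-UAS luciferase output in stably transfected Drosophila Schneider cells, with compound added 1 hr before 700 uM copper sulfate induction and a 20 hr ambient-temperature incubation.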
DT40 TDP1 CPT = DT40-hTDP1 cell growth loss with CPT. chicken DT40 Tdp1-/-;hTDP1 cells + 20 nM CPT, ATP luminescence, 48 h. Potency, µM (titrated, usually from 46.2 µM), inactives show at the top dose activity change, negative = growth inhibition, usual class: inhibitors. actives 12% (n = 420,000); further: nearly all actives have a fitted effect of over 55% in size
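Chicken DT40 Tdp1-/- cells complemented with human TDP1, 400 cells/well, exposed to compounds plus 20 nM camptothecin for at least 48 h at 37 C; viability read as ATP content by CellTiter-Glo luminescence.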
DT40 TDP1 no CPT = qHTS for Inhibitors of human tyrosyl-DNA phosphodiesterase 1 (TDP1): qHTS in cells in absence of CPT. DT40 Tdp1-/- hTDP1 cells, no CPT, ATP luminescence, 48 h. Potency, µM (titrated, usually from 46.2 µM), without a hit: at the highest dose activity change, negative = growth inhibition, actives largely listed as inhibitors. actives 15% (n = 420,000); further: nearly all actives have a fitted effect of over 55% in size
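Luminescent ATP content (CellTiter-Glo) served as the growth readout. Knockout chicken DT40 cells expressing human TDP1 were exposed to compounds without camptothecin for a minimum 48 hr at 37 °C.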
Numbers without * were called inactive; ! = a repeat was not active; [ ] = remark or other dose. In the library only some 19% were active in any assay of this set; here they are far more common. The call rests on the fitted dose curve; in most records, active means well fitted curve in the direction sought with a large enough effect; inconclusive means small, poorly fitted or top-dose-only effect, or another doubt; inactive means no such curve, though single readings can be large; an effect the other way counts as inactive or inconclusive. On the % scale 0 is the no-effect control and ±100 the full control effect; potency means the concentration at half of the fitted maximal effect.

How did O=S(=O)(c1ccc(Br)cc1)N1CCn2cccc2C1c1ccc(Br)cc1 (configuration not stated) do in these assays?
TDP1 inh: 3%; DT40 TDP1 CPT: inconclusive; DT40 TDP1 no CPT: 16µM*

How did Cc1ccc(CCC(=O)Nc2nccs2)o1 do in these assays?
TDP1 inh: 8%; Gal4-VP16 FLuc: 28µM*; RORg inh: -1%; DT40 TDP1 CPT: -20%; DT40 TDP1 no CPT: -16%

What do the screens show for `CS(=O)(=O)N(CC(=O)NCCSc1ccc(Cl)cc1)c1ccc2c(c1)OCO2`?
TDP1 inh: -3%; Gal4-VP16 FLuc: 1%[0.365 µM]; RORg inh: -5%; DT40 TDP1 CPT: inconclusive; DT40 TDP1 no CPT: inconclusive

How did Cc1nc(COc2ccc(C(=O)NCc3ccccc3CN3CCCCC3)cc2)cs1 do in these assays?
TDP1 inh: 4%; DT40 TDP1 CPT: inconclusive; DT40 TDP1 no CPT: 23µM*

What do the screens show for `c1ccn(-c2ncnc3sc4c(c23)CCCC4)c1`?
TDP1 inh: 3%; Gal4-VP16 FLuc: 6%; RORg inh: 16%; DT40 TDP1 CPT: -15%; DT40 TDP1 no CPT: -29%

What do the screens show for `COc1cc(OC)c(C(=O)/C=C/c2ccccc2)c(O)c1O`?
Gal4-VP16 FLuc: 10µM*; RORg inh: inconclusive; DT40 TDP1 CPT: inconclusive; DT40 TDP1 no CPT: inconclusive

Results for CCCCN(C(=O)CC1OC(=O)c2ccccc21)c1c(N)n(CCCC)c(=O)[nH]c1=O (configuration not stated) ?
DT40 TDP1 CPT: -10%; DT40 TDP1 no CPT: -7%

Results for Cc1ccc(-c2n[nH]c(=S)n2/N=C/c2ccc(C)o2)cc1 ?
TDP1 inh: 4%; Gal4-VP16 FLuc: 3.5µM*; RORg inh: 5µM*; DT40 TDP1 CPT: inconclusive; DT40 TDP1 no CPT: inconclusive

How did COc1cccc(-c2onc3ccc(C(C)=O)cc23)c1 do in these assays?
Gal4-VP16 FLuc: 1%; RORg inh: -21%; DT40 TDP1 CPT: -13%; DT40 TDP1 no CPT: -8%

What do the screens show for `Cc1ccccc1-n1c(-c2ccc3ccccc3n2)n[nH]c1=S`?
TDP1 inh: 0%; Gal4-VP16 FLuc: 5µM*; RORg inh: 0.32µM*; DT40 TDP1 CPT: 6%; DT40 TDP1 no CPT: 3%

What do the screens show for `CCc1ccc(NC(=O)CSc2nccn2-c2ccc(OC)cc2)cc1`?
TDP1 inh: 10%; DT40 TDP1 CPT: inconclusive; DT40 TDP1 no CPT: inconclusive

How did CCN(CC)c1ncn(Cc2c(Cl)cccc2Cl)c2ncnc1-2 do in these assays?
TDP1 inh: -4%; Gal4-VP16 FLuc: 8%; RORg inh: 1%; DT40 TDP1 CPT: inconclusive; DT40 TDP1 no CPT: 15µM*

How did O=C(Cc1ccccc1F)NCC(c1ccco1)N1CCCCC1 (configuration not stated) do in these assays?
TDP1 inh: 0%; Gal4-VP16 FLuc: -2%; RORg inh: 18%; DT40 TDP1 CPT: 14%; DT40 TDP1 no CPT: -24%

What do the screens show for `Cc1ccc(S(=O)(=O)N2CCOC2CNC(=O)C(=O)NCc2ccc(Cl)cc2)cc1` (configuration not stated)?
TDP1 inh: 2%; Gal4-VP16 FLuc: -1%; RORg inh: 22%; DT40 TDP1 CPT: inconclusive; DT40 TDP1 no CPT: 21µM*

How did CCC(=O)Nc1ccc(S(=O)(=O)NCc2cccn2Cc2cccc(C)c2)cc1 do in these assays?
TDP1 inh: 9%; DT40 TDP1 CPT: 21µM*; DT40 TDP1 no CPT: 23µM*

What do the screens show for `CCc1nnc(NC(=O)CCN2C(=O)CCC2=O)s1`?
TDP1 inh: -2%; Gal4-VP16 FLuc: -8%; RORg inh: 1%; DT40 TDP1 CPT: 0%; DT40 TDP1 no CPT: -10%

Results for C=CCn1c(C2CCCCC2)n[nH]c1=S ?
TDP1 inh: -2%; Gal4-VP16 FLuc: inconclusive; RORg inh: 4µM*; DT40 TDP1 CPT: -5%; DT40 TDP1 no CPT: -26%

Results for O=C(CSc1nc2ccccc2[nH]1)Nc1cccc(S(=O)(=O)N2CCOCC2)c1 ?
TDP1 inh: 5%; Gal4-VP16 FLuc: -2%; RORg inh: 30%; DT40 TDP1 CPT: inconclusive; DT40 TDP1 no CPT: inconclusive

How did O=c1[nH]c(/C=C/c2ccccc2Cl)nc2ccccc12 do in these assays?
Gal4-VP16 FLuc: 15%; RORg inh: -4%; DT40 TDP1 CPT: 16µM*; DT40 TDP1 no CPT: inconclusive

Results for COc1ccc(NC(=O)c2n[nH]c(=O)c3ccccc23)cc1S(=O)(=O)N1CCCCC1 ?
TDP1 inh: 1%; Gal4-VP16 FLuc: -22%; RORg inh: 33%; DT40 TDP1 CPT: inconclusive; DT40 TDP1 no CPT: inconclusive

Results for CCN1C(=O)CCN(C2CCCC2)c2nc(Nc3ccc(C(=O)NC4CCN(C)CC4)cc3OC)ncc21 ?
DT40 TDP1 CPT: 5.2µM*; DT40 TDP1 no CPT: 7.3µM*

Results for C/C(=N\Nc1nc(C)cc(-c2ccccc2)n1)c1ccccc1 ?
Gal4-VP16 FLuc: 5µM*; RORg inh: 3.5µM*; DT40 TDP1 CPT: inconclusive; DT40 TDP1 no CPT: inconclusive

How did O=C(O)CC(NC(=O)Cc1ccccc1)c1ccccc1 (configuration not stated) do in these assays?
TDP1 inh: 6%; Gal4-VP16 FLuc: -13%; RORg inh: -15%; DT40 TDP1 CPT: -5%; DT40 TDP1 no CPT: -2%

How did Cc1nnsc1C(=O)NNS(=O)(=O)c1cc(C(F)(F)F)cc(C(F)(F)F)c1 do in these assays?
TDP1 inh: 6%; Gal4-VP16 FLuc: 19%; RORg inh: 11µM*; DT40 TDP1 CPT: 3%; DT40 TDP1 no CPT: -19%

How did Cc1ccccc1CN1CCc2nc(Nc3ccc4c(c3)OCCO4)ncc2C1 do in these assays?
TDP1 inh: 14%; DT40 TDP1 CPT: 23µM*; DT40 TDP1 no CPT: 21µM*

How did COc1ccc(-n2nc3c(c2NC(=O)CBr)CSC3)cc1 do in these assays?
TDP1 inh: 2%; Gal4-VP16 FLuc: -1%; RORg inh: 5%; DT40 TDP1 CPT: 2%; DT40 TDP1 no CPT: 22%

Results for CCOC(=O)c1c(NC(=O)c2ccc(OC)cc2)sc2c1CCCCC2 ?
TDP1 inh: 0%[12.3 µM]; DT40 TDP1 CPT: -18%; DT40 TDP1 no CPT: -28%

What do the screens show for `CCN(CC)CCCNc1nc(N)c([N+](=O)[O-])c(N2CCCCCC2)n1`?
Gal4-VP16 FLuc: 10%; RORg inh: -5%; DT40 TDP1 CPT: 7%; DT40 TDP1 no CPT: -4%
